# Assay results from PubChem BioAssay AID431 (Sanford-Burnham Center for Chemical Genomics, 2006).
# Among all 63,000 compounds or so, about 1,100 (1.7%) were called active. This excerpt belongs to a sample that is enriched for actives. Measured potencies and affinities stand elsewhere. Values without a mark were called inactive.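 Rule for the calls: active = compounds whose percent cytotoxicity in the single-dose primary screen, scaled between solvent and toxic-drug controls, exceeds 50; inactive = the rest.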
# Assay: viability loss of HPDE-C7K cells – cell-based, fluorescence, HTS, primary screen (AID 431);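 note: 0% = DMSO solvent wells and 100% = doxorubicin-treated wells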
# Details: HPDE-C7K KRASV12 cells, Alamar Blue viability, 48 h; at 10 µM; stronger effect = higher value
row,SMILES,cytotoxicity
1,COCCn1c(SCC#N)nnc1-c1ccccc1O,-24.2%
2,O=C(c1cc(-c2ccccn2)nc2c(Cl)cccc12)N1CCN(C(=O)C2CCCO2)CC1 (stereo unspecified),0.1%
3,O=C1CC(c2ccco2)CC(O)=C1C=NCCO (stereo unspecified),-9.5%
4,O=C1CSC(c2ccco2)N1 (stereo unspecified),-1.3%
5,Cc1ccc(C(=O)/C=C/Nc2cccc(O)c2)cc1,60.9% (active)
6,CC1CN(c2nnnn2-c2ccccc2)CC(C)O1 (stereo unspecified),-6.4%
7,O=C(CSc1nc2ccccc2o1)Nc1ccccc1,-14.6%
8,COc1ccc2nc(NCCO)[nH]c2c1,-14.2%
9,O=C(Nc1ccc(CN2CCOCC2)cc1)c1cc2ccccc2o1,5.8%
10,CN1CCN(S(=O)(=O)c2ccc(NC(=O)Nc3cccc(Cl)c3)cc2)CC1,53% (active)
11,O=C(CN1CCCC(O)C1)N1c2ccccc2Sc2ccc(C(F)(F)F)cc21 (stereo unspecified),-4%
12,O=S(=O)(c1ccc2ccccc2c1)N1CCCCC1,5.8%
13,CCCCCn1c(N)c(C#N)c2nc3ccccc3nc21,2.3%
14,COC(=O)c1ccc2c(=O)n(CCCCCC(=O)NCc3ccccn3)c(=O)[nH]c2c1,2.9%
15,CC(=O)Oc1c(S(=O)(=O)c2ccc(C)cc2)c(C)nn1-c1ccccc1,-4.8%
16,COC(=O)c1ccc(C)c(NC(=O)CN(c2ccc3c(c2)OCO3)S(C)(=O)=O)c1,-3.2%
17,Cc1ccc(Nc2nc(CSc3nnnn3-c3ccccc3)cs2)cc1,39.8%
18,COCc1nc2ccccc2n1CCOc1ccccc1OC,-0.4%
19,CCOc1ccc(NC(=O)c2cccc(-n3cnnn3)c2)cc1,-18%
20,CN1CCN(c2nc(-c3ccccc3)nc3c2oc2ccccc23)CC1,24.2%
21,O=C(Cc1cccs1)N1CCCC(c2nc3c(nnn3Cc3ccc(F)cc3)c(=O)[nH]2)C1 (stereo unspecified),8.4%
22,O=C(Cc1ccc2c(c1)OCCO2)c1c(O)cc(O)cc1O,62.7% (active)
23,CCOC(=O)Cn1c(C)c(C#N)c2ccccc21,8.1%
24,Cc1ccc(NC(=O)CSC2=C(C#N)C(c3ccco3)C3=C(CCCC3=O)N2)cc1 (stereo unspecified),2.1%

row,SMILES,cytotoxicity
1,COc1ccc(-c2nnc(SCC(=O)N3CCCCC3)o2)cc1OC,-0.7%
2,CCOc1cc(C(=O)N2CCOCC2)ccc1OCc1ccccc1,-7.3%
3,O=C(NCC1(N2CCOCC2)CCCCC1)c1ccc(Cl)c(S(=O)(=O)NCc2ccco2)c1,-5.8%
4,COc1cc2c(=O)n(Cc3ccco3)c(=O)n(CC(=O)c3cccc(Br)c3)c2cc1OC,50% (active)
5,O=C(Nc1sc2c(c1C(=O)O)CCC2)c1cccs1,5.8%
6,CNCCCC1c2ccccc2C=Cc2ccccc21,10.4%
7,COc1ccc(C2C3=C(Nc4ncnn42)c2ccccc2CCC3)cc1 (stereo unspecified),-11.9%
8,N=c1c(C(=O)NCc2ccccc2)cc2c(=O)n3ccccc3nc2n1Cc1ccco1,38.6%
9,COc1cc(NC(=O)CCCC(=O)OCC(F)(F)C(F)F)nc(OC)n1,-2.6%
10,Cc1ccc(S(=O)(=O)NC(=NCC(=O)O)c2ccccc2)cc1,5.9%
11,CC(C)c1nc2sc3c(SCC(=O)NCc4ccco4)ncnc3c2c2c1CCC2,7.4%
12,O=S1(=O)CC(O)C(N2CCC(c3ccccc3)CC2)C1 (stereo unspecified),-1.5%
13,c1ccc(Sc2nc(N3CCCCC3)nc(N3CCCCC3)n2)nc1,-16.3%
14,CC(=O)Nc1nc(C)c(-c2csc(Nc3ccc(O)cc3)n2)s1,63.2% (active)
15,COc1ccc(OC)c(Nc2cc(-c3ccccc3)nc(N)n2)c1,57.6% (active)
16,COC(=O)c1ccccc1NS(=O)(=O)c1ccc2c3c(cccc13)C(=O)N2,20.3%
17,O=S(=O)(NCc1cn2ccsc2n1)c1ccc2c(c1)OCCO2,4.2%
18,O=C(Nc1ccc(S(=O)(=O)N2CCCc3ccccc32)cc1)C1CCCO1 (stereo unspecified),12.3%
19,Cc1nc2c(-c3ccccc3)c(C)nn2c(C)c1CCC(=O)N1CCOCC1,-17%
20,COc1ccc(OCC(O)Cn2c(=N)n(Cc3ccccc3)c3ccccc32)cc1 (stereo unspecified),22.1%
21,COc1cc(CC(=O)Oc2ccc3c(c2)OCO3)cc(OC)c1OC,27.3%
22,Cc1ccc(-n2ncc3c(N4CCCC4)ncnc32)c(C)c1,1.2%
23,CC(=O)C1=C(O)C(=O)N(CCN(C)C)C1c1ccc(Cl)cc1 (stereo unspecified),1%
24,CCC1Oc2ccc(C)cc2N(CC(=O)NCCC2=CCCCC2)C1=O (stereo unspecified),0%

row,SMILES,cytotoxicity
1,CCCCCCOc1ccc(C(=O)n2cnc(N)n2)cc1,82.6% (active)
2,CCCn1c(NC(=O)c2ccc(Cl)c(S(=O)(=O)N3CCCC3)c2)nc2ccccc21,37.6%
3,O=C(O)c1ccc(Cl)c(S(=O)(=O)NCc2ccco2)c1,-11.1%
4,COc1cc2c(C#N)c(N3CCOCC3)nc(N)c2c(N)n1,46.6%
5,CCOc1ccc(NS(=O)(=O)c2ccc(NS(C)(=O)=O)cc2)cc1,-17%
6,CC(C)C(NS(=O)(=O)c1ccc2c(c1)oc(=O)n2C)C(=O)N1CCN(Cc2ccccc2)CC1 (stereo unspecified),7.1%
7,COC(=O)C(C(=O)OC)=C(/C=C/N(C)C)N(C)C,0.2%
8,COCCCNc1nc2c(c(=O)[nH]c(=O)n2C)n1CCCc1ccccc1,-3.8%
9,CC(=O)c1c(C)[nH]c(C)c1C(C)=O,-3.5%
10,c1cc2c(cc1Nc1nc(-c3ccc4c(c3)OCO4)cs1)OCCO2,56.7% (active)
11,CCn1c(SCC(=O)Nc2ccc(C(=O)OC)cc2)nnc1-c1cccs1,-8.2%
12,O=C1COc2ccc(C(=O)c3ccccc3)cc2CN1,-4.7%
13,Cc1ccc(C2(C(F)(F)F)NC(=O)N3CCCN=C3S2)cc1 (stereo unspecified),-10.2%
14,CC(=O)OC[C@H]1O[C@@H](n2ccc(=O)[nH]c2=S)C(OC(C)=O)C1OC(C)=O (stereo partly specified),4.5%
15,O=c1c(-c2ccccc2)coc2c(CN3CCCC3)c(O)ccc12,-6.5%
16,CCOC(=O)c1cnc(-n2nc(C)cc2C)nc1NC(C)c1ccccc1 (stereo unspecified),-13%
17,N#CC1=C2SCC(O)(c3ccccc3)N2C(=O)CC1c1ccccc1 (stereo unspecified),65.7% (active)
18,O=C(CSc1nc(-c2ccccc2)cc(=O)[nH]1)N1CCOCC1,8.9%
19,COc1ccc(C2C(C(=O)Nc3ccccc3OC)=C(C)Nc3ncnn32)cc1 (stereo unspecified),-6.4%
20,COc1cccc(-c2nc(NCCN3CCOCC3)c3ccccc3n2)c1O,53.1% (active)
21,c1ccc(N2CCN(c3nnc(Cc4cccnc4)c4ccccc34)CC2)nc1,8.4%
22,O=C1C(Cl)=C(NCC2CCCO2)C(=O)N1CCc1ccccc1 (stereo unspecified),-4.3%
23,COc1ccc(-c2nnc(-c3cccs3)o2)cc1OC,7.2%
24,O=C(Nc1ccc(N2CCN(C(=O)c3ccco3)CC2)c(Cl)c1)c1c(F)c(F)c(F)c(F)c1F,103% (active)

row,SMILES,cytotoxicity
1,CC1Cc2cc(-c3csc(NC(=O)Cc4cccs4)n3)ccc2N1S(C)(=O)=O (stereo unspecified),61.4% (active)
2,CC1CCCCN1S(=O)(=O)c1ccc(S(=O)(=O)N2CCN(c3ccc(F)cc3)CC2)cc1 (stereo unspecified),-7.9%
3,CCOC(=O)CSC1=C(C#N)C(c2ccco2)C(C(=O)OCc2ccccc2)=C(C)N1 (stereo unspecified),61% (active)
4,O=C(c1cc2cc(Br)ccc2oc1=O)N1CCN(c2ccccn2)CC1,-8.8%
5,CN1CCN(c2nc(-c3ccccc3)c3cc(Cl)ccc3n2)CC1,29.7%
6,c1coc(-c2nc3ccccc3nc2-c2ccco2)c1,-6.2%
7,Cc1ccc(C2CC(=O)NC(SCC(=O)OCc3ccccc3)=C2C#N)o1 (stereo unspecified),55.7% (active)
8,O=C1CC(c2ccco2)CC(O)=C1C=NCCN1CCNCC1 (stereo unspecified),-12.7%
9,O=C(NCC1CCCO1)c1cc(-c2ccncc2)nc2ccc(S(=O)(=O)N3CCOCC3)cc12 (stereo unspecified),-15.7%
10,CCCNC(=O)c1[nH]c(C)c(C(C)=O)c1C,7.9%
11,Cc1ccc(C)c(S(=O)(=O)C(C#N)c2nc3ccccc3nc2N2CCCC2)c1 (stereo unspecified),14.7%
12,c1ccc(-n2ncc3c(NCc4ccco4)ncnc32)cc1,7.1%
13,CC1CN(S(=O)(=O)c2ccc(NC(=O)c3ccco3)cc2)CC(C)O1 (stereo unspecified),-0.1%
14,CC1(C)Cc2c(sc3nc(SCC(=O)NCc4ccco4)n(-c4ccccc4)c(=O)c23)CS1,-9.9%
15,O=C(Cc1cccs1)Nc1ccc(C(=O)O)cc1,-2.8%
16,COc1ccc(N2CCN(C(=O)c3ccc4c(c3)OCO4)CC2)cc1,17%
17,CC(C)Cn1c(Br)nc2c1c(=O)n(CCC#N)c(=O)n2C,-5.5%
18,O=C(Oc1c(Cl)cc(Cl)c2cccnc12)N1CCCCC1,10.8%
19,CCS(=O)(=O)CCSc1nc2ccccc2s1,-6%
20,CCN(CC(=O)Nc1ccc2c(c1)OCCO2)Cc1cc(=O)oc2c(C)c(C)ccc12,9.3%
21,Fc1cccc(F)c1CN1CCN(c2ncccn2)CC1,-1.5%
22,CC(=O)N1CCN(c2ccc(Nc3nc(C)nc4c3oc3ccccc34)cc2)CC1,-3.4%
23,CC1=C(C#N)c2nc(N)c(C#N)c(C)c2/C1=C\c1ccccc1,107% (active)
24,O=S(=O)(c1ccc(-c2cn3ccccc3n2)cc1)N1CCOCC1,-9.8%
